Assay outcomes from PubChem BioAssay.
PLK1 PBD inh = qHTS for Inhibitors of PLK1-PDB (polo-like kinase 1 - polo-box domain): Primary Screen; Serine/threonine-protein kinase PLK1 (Homo sapiens), P53350; Plk1 PBD binding of FITC phosphopeptide, fluorescence polarization; Potency, µM, most hits filed as inhibitors; hit rate 2.8% among 360,000; AID 720504, 2013; also: series mostly up to about 57 µM; nearly all actives have a fitted effect of over 65% in size
KAT2A inh = qHTS Assay for Inhibitors of GCN5L2 | Histone acetyltransferase KAT2A (Homo sapiens), Q92830 | GCN5L2 HAT assay, ThioGlo1 CoA-SH fluorescence | Potency, µM (doses to about 58.9 µM), most hits filed as inhibitors | hit rate 0.21% among 390,000 | AID 504327, 2011
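qHTS, 1536-well. 20nM enzyme, pH 7.5 HEPES/EDTA/Tween-20 buffer; 15 min compound preinc., RT. Start: 75uM H3(1-25), 70uM AcCoA, 50uM ThioGlo1. Read Ex340/Em540 at t=0 (autofluorescence flag) and t=20 min.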
TDP1 cell CPT = qHTS for Inhibitors of human tyrosyl-DNA phosphodiesterase 1 (TDP1): qHTS in cells in presence of CPT | hit rate 12% among 420,000 | AID 686979, 2013 | Potency, µM (doses to about 46.2 µM), most hits filed as inhibitors | chicken DT40 Tdp1-/-;hTDP1 cells + 20 nM CPT, ATP luminescence, 48 h; also: nearly all actives have a fitted effect of over 55% in size
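Cell growth measured by CellTiter-Glo luminescence after a minimum 48 h, 37 C compound exposure with 20 nM CPT in Tdp1-knockout DT40 cells stably expressing hTDP1, seeded 400/well; qHTS titration format.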
TDP1 block = qHTS Assay for Inhibitors of Tyrosyl-DNA Phosphodiesterase (TDP1). AID 485290, 2010. Potency, µM (titrated, usually from 130 µM), usual class: inhibitors. Tyrosyl-DNA phosphodiesterase 1 (Homo sapiens), Q9NUW8. recombinant TDP1, AlphaScreen DNA substrate cleavage. hit rate 0.28% among 350,000; also: nearly all actives have a fitted effect of over 40% in size
Target sequence (Q9NUW8 whole entry, looked up): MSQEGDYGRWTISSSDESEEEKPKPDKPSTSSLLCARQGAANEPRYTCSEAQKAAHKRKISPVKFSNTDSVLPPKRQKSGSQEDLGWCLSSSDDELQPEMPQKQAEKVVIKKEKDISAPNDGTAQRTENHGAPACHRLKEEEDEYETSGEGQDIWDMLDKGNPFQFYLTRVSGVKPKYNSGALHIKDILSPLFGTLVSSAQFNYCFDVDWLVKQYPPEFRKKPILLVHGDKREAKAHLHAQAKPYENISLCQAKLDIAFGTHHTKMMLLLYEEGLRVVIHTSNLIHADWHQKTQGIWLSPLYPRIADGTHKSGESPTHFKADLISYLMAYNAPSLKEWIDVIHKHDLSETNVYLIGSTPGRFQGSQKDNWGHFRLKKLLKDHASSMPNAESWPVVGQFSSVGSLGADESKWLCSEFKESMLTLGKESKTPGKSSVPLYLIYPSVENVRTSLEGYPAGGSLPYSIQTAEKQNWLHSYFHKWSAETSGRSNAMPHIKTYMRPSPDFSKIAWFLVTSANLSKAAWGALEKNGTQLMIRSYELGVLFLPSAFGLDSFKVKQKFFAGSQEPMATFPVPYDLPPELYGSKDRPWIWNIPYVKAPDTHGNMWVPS
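Compounds were preincubated with Tdp1 (1 nM final) for 15 min at room temperature before substrate (15 nM final) started a 5 min reaction; beads (10 ug/ml final) were then added for 10 min before AlphaScreen detection.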
VDR inhibitor = Inhibitors of the vitamin D receptor (VDR): qHTS. VDR-SRC2-3 peptide fluorescence polarization, 2 h. hit rate 0.93% among 400,000. Potency, µM, usual class: inhibitors
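Compounds are added to VDR with labelled SRC2-3 coactivator peptide and held 2 h at room temperature. Inhibition of the VDR–peptide interaction is then read as a change in fluorescence polarization.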
TDP1 cell noCPT = qHTS for Inhibitors of human tyrosyl-DNA phosphodiesterase 1 (TDP1): qHTS in cells in absence of CPT; DT40 Tdp1-/- hTDP1 cells, no CPT, ATP luminescence, 48 h; Potency, µM (top dose mostly 46.2 µM), actives largely listed as inhibitors; hit rate 15% among 420,000; also: nearly all actives have a fitted effect of over 55% in size
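No-CPT arm: Tdp1-/-;hTDP1 DT40 cells (400/well) plus compounds, incubated ≥48 hr at 37 °C. Readout CellTiter-Glo luminescence.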
Hits are given with their value; [ ] = remark or other dose. Hits are enriched below; roughly 18% of the tested compounds scored in any of these assays. Calls follow the shape of the dose curve; as a rule, active = well fitted curve in the direction sought with a large enough effect; inconclusive = small, poorly fitted or top-dose-only effect, or another doubt; inactive = no such curve, though single readings can be large; an effect the other way counts as inactive or inconclusive.

How did Cc1ccc(NC(=O)N2CCc3c([nH]c4ccccc34)C2c2ccccc2F)c(Cl)c1 (stereo not given) do in these assays?
KAT2A inh: inactive; TDP1 cell CPT: inconclusive; TDP1 block: inactive; VDR inhibitor: inactive; TDP1 cell noCPT: 23µM

Results for O=C(N/N=C/c1cc2ccccc2nc1Cl)/C(=C/c1cccs1)NC(=O)c1ccccc1 ?
PLK1 PBD inh: inactive; KAT2A inh: inactive; TDP1 cell CPT: 23µM; TDP1 block: inactive; VDR inhibitor: inactive; TDP1 cell noCPT: inconclusive

What do the screens show for `COc1ccc(OC)c2c(/C=C/c3c(C)[nH]c4ccccc34)ccnc12`?
TDP1 cell CPT: 10µM; TDP1 cell noCPT: 11µM

How did CCC(c1nnnn1Cc1ccc2c(c1)OCO2)N1CCN(c2ccc(F)cc2)CC1 (stereo not given) do in these assays?
PLK1 PBD inh: inactive; KAT2A inh: inactive; TDP1 cell CPT: 21µM; TDP1 block: inactive; VDR inhibitor: inactive; TDP1 cell noCPT: inconclusive

Results for Cc1cccc(NC(=O)CN2C(=O)N/C(=C/c3cc(C)n(-c4cccnc4)c3C)C2=O)c1 ?
PLK1 PBD inh: inactive; KAT2A inh: inactive; TDP1 cell CPT: inactive; TDP1 block: inactive; VDR inhibitor: inactive; TDP1 cell noCPT: inconclusive

Results for CC(=O)N(c1ccc(Cl)cc1)C1SC(=O)N(c2ccccc2)C1=O (stereo not given) ?
TDP1 cell CPT: inactive; VDR inhibitor: inactive; TDP1 cell noCPT: inconclusive

What do the screens show for `CCc1cc(CNC(=O)CC2C(=O)NCCN2Cc2cccc(OC)c2)on1` (stereo not given)?
PLK1 PBD inh: inactive; KAT2A inh: inactive; TDP1 cell CPT: inactive; VDR inhibitor: inactive; TDP1 cell noCPT: inactive

How did CCOC(=O)C1CCCN(c2nc3ccccc3nc2C(C#N)C(=O)OC(C)COC)C1 (stereo not given) do in these assays?
PLK1 PBD inh: inactive; KAT2A inh: inactive; TDP1 cell CPT: inactive; TDP1 block: inactive; VDR inhibitor: inactive; TDP1 cell noCPT: inconclusive

How did C=CCN=C1N[C@@H](c2ccc(Br)cc2)C(C(=O)OC)=C(C)N1Cc1ccccc1 do in these assays?
KAT2A inh: inactive; TDP1 cell CPT: 12.6µM; TDP1 cell noCPT: inconclusive

How did CCN(C(=O)COC(=O)CCC(=O)c1cccs1)c1c(N)n(Cc2ccccc2)c(=O)[nH]c1=O do in these assays?
PLK1 PBD inh: inactive; KAT2A inh: inactive; TDP1 cell CPT: inactive; VDR inhibitor: inactive; TDP1 cell noCPT: inactive

What do the screens show for `CC(C)C[C@@H](CN1CCCC1CN1C(=S)NC[C@@H]1Cc1ccccc1)N1C[C@H](Cc2ccccc2)N(CC2CCCCC2)C1=S` (stereo not given in full)?
PLK1 PBD inh: inactive; TDP1 cell CPT: inconclusive; TDP1 cell noCPT: inconclusive

What do the screens show for `O=C(/C=C/c1ccc([N+](=O)[O-])cc1)NC1CC2CCC1C2` (stereo not given)?
PLK1 PBD inh: 6µM; KAT2A inh: inactive; TDP1 cell CPT: inconclusive; TDP1 block: inactive; VDR inhibitor: inconclusive; TDP1 cell noCPT: inconclusive

How did O=C(Cn1cnc2c(nnn2Cc2ccc(F)cc2)c1=O)Nc1ccc2c(c1)OCCO2 do in these assays?
PLK1 PBD inh: inactive; KAT2A inh: inactive; TDP1 cell CPT: inactive; TDP1 block: inactive; VDR inhibitor: inactive; TDP1 cell noCPT: inactive

How did COCCNc1ncnc2ccc(-c3ccccc3C)cc12 do in these assays?
KAT2A inh: inconclusive; TDP1 cell CPT: 10.3µM; VDR inhibitor: inconclusive; TDP1 cell noCPT: 20.6µM

What do the screens show for `Cc1ccc(NS(=O)(=O)c2ccc3ccccc3c2)cc1C`?
TDP1 block: inactive

Results for COc1ccc(-c2csc(N(CCCN(C)C)C(=O)c3ccc(OC)c(OC)c3)n2)cc1 ?
PLK1 PBD inh: inactive; TDP1 cell CPT: inconclusive; TDP1 cell noCPT: inactive

How did O=C(NNC(=O)C1CCC1)c1ccc(Br)cc1 do in these assays?
PLK1 PBD inh: inactive; KAT2A inh: inactive; TDP1 cell CPT: inactive; VDR inhibitor: inactive; TDP1 cell noCPT: inactive

What do the screens show for `COc1ccc(CCC(=O)OCC(=O)NC2CCCC2)cc1OC`?
PLK1 PBD inh: inactive; TDP1 cell CPT: inactive; TDP1 cell noCPT: inactive

Results for O=C(CN1C(=O)COc2ccc(S(=O)(=O)N3CCCCCC3)cc21)NCCc1ccccc1 ?
KAT2A inh: inactive; TDP1 cell CPT: inconclusive; TDP1 block: inactive; VDR inhibitor: inactive; TDP1 cell noCPT: inconclusive

Results for O=C(Nc1cccc(Cl)c1)N1CCN2C(=O)c3ccccc3C12c1ccccc1 (stereo not given) ?
PLK1 PBD inh: 12µM; KAT2A inh: inactive; TDP1 cell CPT: inconclusive; TDP1 block: inactive; VDR inhibitor: inactive; TDP1 cell noCPT: 18µM

How did CCN(CC)CCCN1C=C2C(=O)C(C)(OC(=O)c3cccs3)C(=O)C=C2C=C1CCCC(=O)OC (stereo not given) do in these assays?
TDP1 block: inactive[21 µM]

What do the screens show for `O=C(Nc1ccc(S(=O)(=O)N(Cc2ccccc2)c2ccccc2)cc1)c1ccc([N+](=O)[O-])cc1`?
KAT2A inh: inactive; TDP1 cell CPT: 2.9µM; TDP1 block: inactive; VDR inhibitor: inactive; TDP1 cell noCPT: inconclusive

What do the screens show for `CCn1c(-c2ccccc2F)nc2cc(C(=O)N3CCNC(=O)C3CC(=O)OC)cc(NC(C)=O)c21` (stereo not given)?
TDP1 cell CPT: inactive[9.04 µM]; TDP1 cell noCPT: inactive

Results for Cc1ccccc1C(=O)Nc1c(C)nc(Nc2ccccc2)nc1Nc1ccccc1 ?
KAT2A inh: inactive; TDP1 cell CPT: inconclusive; TDP1 block: inactive; VDR inhibitor: inactive; TDP1 cell noCPT: inconclusive

Results for COc1cc(C(=O)OCCCN(C)C)cc(OC)c1OC ?
PLK1 PBD inh: inactive; KAT2A inh: inactive; TDP1 cell CPT: inactive; TDP1 block: inactive; VDR inhibitor: inactive; TDP1 cell noCPT: inactive

How did O=C(COc1ccccc1)Nc1ccc([N+](=O)[O-])cc1 do in these assays?
PLK1 PBD inh: inactive; KAT2A inh: inactive; TDP1 cell CPT: inactive; TDP1 block: inactive; VDR inhibitor: inactive; TDP1 cell noCPT: inactive

What do the screens show for `CCOC(=O)c1c(S(=O)(=O)NCCc2ccc(OC)c(OC)c2)c(C)n(C)c1C`?
PLK1 PBD inh: inactive; KAT2A inh: inactive; TDP1 cell CPT: inactive; TDP1 block: inactive; VDR inhibitor: inactive; TDP1 cell noCPT: inactive

Results for Cc1cc(C)c2c(CCl)cc(=O)oc2c1 ?
PLK1 PBD inh: inconclusive; KAT2A inh: inactive; TDP1 cell CPT: 0.92µM; TDP1 block: inactive; VDR inhibitor: inactive; TDP1 cell noCPT: 0.92µM
